# NPC1 promoter act: NPC1 promoter activation | hit rate 2.4% among 320,000 | AID 485313 | Huh7 NPC1 promoter luciferase reporter, 24 h | Potency, µM (highest dose often 9.22 µM), most hits filed as activators; also: nearly all actives have a fitted effect of over 60% in size
#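 Luminescence read-out of NPC1 promoter-driven luciferase in stably transfected Huh7 cells; compounds delivered in DMSO and left 24 h at 37C, 5% CO2, qHTS titration format.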
# ELG1 genotox: genotoxicity induction in ELG1-luciferase HEK293T cells; HEK293T ELG1-luciferase reporter, luminescence, 16 h; Potency, µM (doses to about 46 µM), usual class: activators; hit rate 1.3% among 330,000; AID 504466; also: nearly all actives have a fitted effect of over 60% in size
#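 Quantitative HTS format in 1536-well plates. HEK293T ELG1-luciferase reporter cells receive test compound and are incubated 16 hr at 37 °C, 5% CO2; ONE-Glo added, 30 min room temperature, then luminescence read.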
# KinaseGlo FLuc: blocks Kinase-Glo luciferase, a counter-screen artifact | hit rate 0.28% among 200,000 | AID 1379 | Kinase-Glo luciferase, ATP luminescence, 8 min | Potency, µM (series often up to 38.3 µM), most hits filed as inhibitors; also: nearly all actives have a fitted effect of over 60% in size
#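 Compound is pinned into ATP-containing buffer (10 uM ATP, imidazole pH 7.2, 7 mM MgCl2). Kinase-Glo luciferase reagent is then added. Light output is recorded following an 8-min room-temperature incubation.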
# FLuc modulator: counter-screen for miR-21 project: firefly luciferase inhibitors or activators; P08659; purified FLuc, Km substrates, luminescence inhibition; Potency, µM (highest dose often 57.5 µM), usual class: inhibitors; hit rate 6.9% among 360,000; AID 588342; also: nearly all actives have a fitted effect of over 55% in size
# Target sequence (P08659 whole entry, looked up): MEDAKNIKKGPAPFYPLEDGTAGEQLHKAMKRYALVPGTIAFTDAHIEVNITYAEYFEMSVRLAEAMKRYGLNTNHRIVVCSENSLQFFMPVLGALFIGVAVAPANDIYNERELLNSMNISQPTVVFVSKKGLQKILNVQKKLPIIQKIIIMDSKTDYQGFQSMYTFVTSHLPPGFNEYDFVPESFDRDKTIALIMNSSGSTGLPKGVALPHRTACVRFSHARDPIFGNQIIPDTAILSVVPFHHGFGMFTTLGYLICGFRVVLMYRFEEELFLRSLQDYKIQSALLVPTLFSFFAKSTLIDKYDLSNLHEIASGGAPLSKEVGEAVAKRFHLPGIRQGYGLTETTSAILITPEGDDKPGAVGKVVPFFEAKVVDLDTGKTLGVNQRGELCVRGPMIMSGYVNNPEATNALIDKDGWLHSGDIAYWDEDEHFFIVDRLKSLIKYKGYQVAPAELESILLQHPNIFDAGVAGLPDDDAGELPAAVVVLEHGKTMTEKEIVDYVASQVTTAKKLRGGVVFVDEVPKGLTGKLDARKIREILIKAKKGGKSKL
#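 Biochemical qHTS of compounds, final roughly 60 µM downward over six points, against 10 nM purified firefly luciferase using Km concentrations of substrates (10 uM D-luciferin, 10 uM ATP) in Tris acetate pH 7.5 buffer; luminescence output.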
# SMN2 splice up: increases expression of the SMN2 splice variant. HEK293 SMN2-luciferase splicing reporter, luminescence, 30-36 h. AID 1458. hit rate 2.8% among 210,000. Potency, µM (top dose mostly 46.1 µM), actives largely listed as activators; also: nearly all actives have a fitted effect of over 55% in size
#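 qHTS luciferase splicing reporter: luminescence rises when SMN2 exon 7 is included in transfected HEK293 cells. Compound exposure lasted 30-36 h at 37C, with 4.5 mM final sodium butyrate as control, followed by a ONE-Glo read.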
# Rab9 promoter act: Rab9 promoter activation | Huh7 Rab9 promoter-luciferase reporter, luminescence, 24 h | hit rate 2.8% among 320,000 | Potency, µM (doses to about 9.22 µM), actives largely listed as activators; also: nearly all actives have a fitted effect of over 60% in size
#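 Cell-based reporter: Huh7 stable for Rab9 promoter-driven luciferase, plated in reduced-serum medium with 10% FBS at 1500 cells/well, compound-treated 24 h at 37 °C, luminescence read after 10 min reagent.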
# A number is an active result; – = inactive; ? = inconclusive; · = no result given; [ ] = dose if it differs, or a comment. An excerpt weighted towards active compounds, which were near 7.5% of everything screened. Calls follow the shape of the dose curve; as a rule, active = well fitted curve in the direction sought with a large enough effect; inconclusive = small, poorly fitted or top-dose-only effect, or another doubt; inactive = no such curve, though single readings can be large; an effect the other way counts as inactive or inconclusive.
SMILES,NPC1 promoter act,ELG1 genotox,KinaseGlo FLuc,FLuc modulator,SMN2 splice up,Rab9 promoter act
CCOc1ccc(CNC(=O)CCc2c(C)nn(-c3ccc(N4CCOCC4)nn3)c2C)cc1,·,·,·,–,·,·
Cc1snc(SCC(=O)c2ccc(Cl)cc2)c1C#N,?,–,–,?,–,?
CCOC(=O)c1ccc(NC(=S)Nc2ccccc2)cc1,–,–,–,?,?,–
CCCOc1cccc(-c2cc(C(=O)NNC(=S)NCC)c3ccccc3n2)c1,–,–,–,0.76µM,–,?
O=C(Nc1ccc2c(c1)CCC2)c1ccc(Br)o1,3.55µM,6.51µM,–,6.75µM,12.6µM,3.16µM
CCOc1ccc(CCNC(=O)Cn2ncn3nc(-c4ccc(OC)cc4)cc3c2=O)cc1OCC,–,–[9.26 µM],·,–,·,–
O=C(CSc1ccccc1C(=O)O)c1ccc(Cl)cc1,4µM,?,·,11µM,·,4µM
COC(=O)C1=C(O)/C(=C/c2cccc(OC)c2O)N=C1C,–,–,·,15.1µM,·,?
O=C(N/N=C/c1nn(-c2ccccc2)cc1-c1ccccc1)c1ccncc1,–,–,–,9.53µM,?,–
Nc1ccc(C(=O)Nc2ccc3nc(-c4cccnc4)[nH]c3c2)cc1,–,–,–,17µM,–,–
Nc1nc(CSC(=S)N2CCOCC2)nc(Nc2ccc(F)cc2)n1,–,?,–,?,14.1µM,?
COc1ccc2[nH]c3nc(SC(C)C)nnc3c2c1,0.71µM,–,–,0.34µM,?,0.79µM
O=C(NC1CCCCC1)c1ccc(N2CCCC2=O)cc1,?,?,–,?,?,–
CCOc1ccc(C(=O)Nc2ccc(N3CCCC3)cc2)cc1,–,–,–,?,–,–
Cn1ccc(-c2cc(C(=O)O)c3ccccc3n2)n1,–,–,–,?,–,–
COc1ccc2c(c1)CCc1c(C(=O)Nc3c(C)nn(Cc4ccc(C)cc4)c3C)noc1-2,·,·,·,–,–,·
Cc1cc(C(=O)OCC(N)=O)c(C)n1-c1ccccc1,–,–,–,?,?,–
O=C(c1cc(-c2ccncc2)nc2ccccc12)N1CCN(c2ccccc2O)CC1,–,–,·,?,·,–
CC(Oc1ccccc1)C(=O)Nc1ccc(OCc2cc(=O)n3ccsc3n2)cc1 (stereo unspecified),·,·,·,–,–,·
CCOc1ccc(OCc2ccc(C(=O)NN)o2)cc1,0.4µM,?,·,?,·,?
Cc1cc(/C=N/O)c(C)n1-c1ccccc1,–,–,–,16.9µM,–[1.84 µM],–
O=C(c1ccccc1)c1ccc2cc(O)ccc2c1,?,?,·,15µM,·,?
COc1ccc(NC(=O)CSc2nnc(N)s2)cc1,–,–,–,–,–,–
CCCCC(=O)Nc1cccc(-c2cn3ccsc3n2)c1,–,–,–,15µM,–,–
CCCc1ccc(OC(=O)c2cccs2)cc1,–,–,–,6µM,–,–
SMILES,NPC1 promoter act,ELG1 genotox,KinaseGlo FLuc,FLuc modulator,SMN2 splice up,Rab9 promoter act
COc1cc(C(=O)Nc2ccc3nc4n(c(=O)c3c2)CCCCC4)cc(OC)c1OC,–,–,·,13µM,–,–
C(=N\N1CCN(c2ccccn2)CC1)/c1cccc2ccccc12,–,–,·,17µM,·,–
CCOC(=O)N1N=C(c2ccc(C)cc2)CC1(O)C(F)(F)F (stereo unspecified),0.89µM,?,–,5.4µM,–,0.71µM
CCOC(=O)c1cnc2c(N=Nc3ccccc3)c(N)nn2c1N,1.1µM,?,–,0.95µM,16µM,1.1µM
O=C(OCC(=O)N1CCCCC1)c1c[nH]c2ccccc12,–,?,·,17µM,·,?
COc1ccccc1-c1ccc(SCc2ccccc2)nn1,–,–,–,13.5µM,–,?
Cc1csc(NC(=O)CCn2c(=O)sc3ccccc32)n1,–,–,–,?,–,–
CCn1c(=O)cc(OCC(=O)N(C)c2cc(Cl)ccc2C)c2ccccc21,·,·,·,–,–,·
Clc1nc(-c2ccccn2)nc2scc(-c3ccccc3)c12,?,?,–,0.38µM,5.6µM,4.5µM
CCC(C)(C)NC(=O)C(c1ccccn1)N(C(=O)c1csnn1)c1ccc(C)cc1 (stereo unspecified),–,–,–,–,·,–
CCOc1ccc(N(CC)S(=O)(=O)N2CCCC(C(=O)Nc3ccc(NC(C)=O)cc3)C2)cc1 (stereo unspecified),·,·,·,–,·,·
Cc1cc(C)cc(NC(=O)Nc2ccc3nc(N4CCN(C)CC4)cc(C)c3c2)c1,·,·,·,–,·,·
CCc1ccc(CNC(=O)C2Cc3cc(S(=O)(=O)N4CCCCCC4)ccc3N2C(C)=O)cc1 (stereo unspecified),·,·,·,–,·,·
Cc1coc2cc3oc(=O)c(CC(=O)NCc4ccccc4)c(C)c3cc12,·,·,·,–,–,·
CC(C)Cn1c(N)c(C(=O)COC(=O)COc2cccc(C(F)(F)F)c2)c(=O)n(C)c1=O,–,–,·,–,·,–
COc1ccc(NC(=S)Nc2ccc(N)c([N+](=O)[O-])c2)cc1,–,?,–,?,15.8µM,–
COc1ccc(Nc2ncnc3c2nc2n3CCCCC2)cc1,·,·,·,17µM,·,·
CC[C@]1(C(=O)OC)[C@H]2C(=O)N(C)C(=O)[C@H]2[C@H]2CN=C(SCC3CC3)N21,·,–,·,·,·,·
c1ccc(OCCSc2nnc3sc4ccccc4n23)cc1,0.355µM,?,–,0.426µM,–,0.316µM
CC(C)c1ccc(NC(=O)CN2C=NS(=O)(=O)c3ccccc32)cc1,·,·,·,–,·,·
CC(=O)Nc1ccc(S(=O)(=O)Nc2nc3ccccc3nc2Nc2ccc(S(N)(=O)=O)cc2)cc1,–,–,–,?,–,–
O=C(NC(=S)Nc1ccc2c(c1)OCCO2)c1cccc(Br)c1,3.2µM,?,–,11µM,13µM,3.2µM
Cc1cccc(CSc2nc3ccccc3c(=O)n2C)c1,–,–,·,·,·,–
Cc1c(Cl)cccc1NC(=O)CC(c1cccs1)N1Cc2ccccc2C1=O (stereo unspecified),·,·,·,–,·,·
CCOC(=O)c1ccccc1NC(=O)c1ccc2c(=O)n3c(nc2c1)CCCCC3,–,–,–,?,–,–
SMILES,NPC1 promoter act,ELG1 genotox,KinaseGlo FLuc,FLuc modulator,SMN2 splice up,Rab9 promoter act
CN(C(=O)CC(NC(=O)c1ccccc1Cl)c1ccccc1)c1ccccc1 (stereo unspecified),–,–,·,–,·,–
CC(C)Cc1cc(C(=O)Nc2ccc(Br)cc2)no1,?,?,·,2.7µM,·,?
CCN(C(=O)Cn1c(C(=O)OC)cc2sc(Cl)cc21)c1cccc(C)c1,·,·,·,–,–,·
O=S(=O)(Nc1ccc(-c2nc3cccnc3s2)cc1)c1ccc(Cl)s1,?,8.2µM,–,19µM,13µM,?
Cc1ccc(C)c(N2CCN(C(=O)c3cc4c(=O)n(Cc5ccccc5)ccc4nc3C)CC2)c1,·,·,·,–,·,·
COc1ccc(-c2nc3c(c4c2C[C@H](c2ccccc2)OC4)CN(C(=O)NCc2ccco2)CC3)c(C)c1,·,·,–[7.66 µM],·,–[9.22 µM],·
COc1ccc(/C=C/C(=O)Nc2cccc(S(=O)(=O)N3CCOCC3)c2)cc1OC,–,–,·,?,·,–

# Assay outcomes from PubChem BioAssay.
